22 compounds from PubChem BioAssay (NCATS) can be followed below.

Structures are written as SMILES. Inconclusive results are not listed. Values without a mark were called inactive. Activity calls are given as the source filed them. The call rests on the fitted dose curve; in most records, active means well fitted curve in the direction sought with a large enough effect; inconclusive means small, poorly fitted or top-dose-only effect, or another doubt; inactive means no such curve, though single readings can be large; an effect the other way counts as inactive or inconclusive.

Test [1] deals with Rap guanine nucleotide exchange factor 3 (Homo sapiens) (UniProt O95398). Kind of test: Confirmatory qHTS for antagonist of cAMP-regulated guanine nucleotide exchange factor 3 (EPAC1) (AID 1645880). Further: nearly all actives have a fitted effect of over 55% in size. Further: potency means the concentration at half of the fitted maximal effect. In a few lines: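 Released BODIPY-GDP fluoresces less than Rap1-bound BODIPY-GDP; the signal is followed at 480/540 nm at 5-min intervals over 30 min, after 5 min at room temperature. Reactions contain 100 nM EPAC1, 250 nM RAP1B-BODIPY-GDP and 50 uM GDP; results are normalized to ATA and DMSO.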
Chain of Rap guanine nucleotide exchange factor 3 (Homo sapiens) (O95398 whole entry, looked up): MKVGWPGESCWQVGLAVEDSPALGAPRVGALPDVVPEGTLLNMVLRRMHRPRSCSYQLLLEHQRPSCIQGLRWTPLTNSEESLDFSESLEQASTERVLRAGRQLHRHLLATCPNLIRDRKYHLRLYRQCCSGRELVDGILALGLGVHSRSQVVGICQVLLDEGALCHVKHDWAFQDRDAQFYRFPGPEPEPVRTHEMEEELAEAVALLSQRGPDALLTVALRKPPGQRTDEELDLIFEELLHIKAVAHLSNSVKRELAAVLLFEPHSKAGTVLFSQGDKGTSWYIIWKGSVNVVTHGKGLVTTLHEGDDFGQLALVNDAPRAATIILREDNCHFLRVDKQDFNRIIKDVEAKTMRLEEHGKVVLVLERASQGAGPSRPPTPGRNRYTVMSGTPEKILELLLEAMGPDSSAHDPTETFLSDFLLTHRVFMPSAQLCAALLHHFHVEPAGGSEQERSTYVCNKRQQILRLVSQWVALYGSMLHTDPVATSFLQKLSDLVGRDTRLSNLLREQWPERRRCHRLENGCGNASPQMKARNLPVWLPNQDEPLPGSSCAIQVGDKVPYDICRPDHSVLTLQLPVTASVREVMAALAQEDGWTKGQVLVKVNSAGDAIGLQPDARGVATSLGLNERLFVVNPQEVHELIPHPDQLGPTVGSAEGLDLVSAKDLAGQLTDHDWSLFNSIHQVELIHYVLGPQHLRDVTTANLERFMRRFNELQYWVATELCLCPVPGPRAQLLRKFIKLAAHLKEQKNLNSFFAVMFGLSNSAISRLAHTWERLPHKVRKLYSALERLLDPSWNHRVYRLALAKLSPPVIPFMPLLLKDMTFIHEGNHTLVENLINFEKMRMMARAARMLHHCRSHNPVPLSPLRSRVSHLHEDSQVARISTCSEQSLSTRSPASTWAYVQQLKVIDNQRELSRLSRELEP
On the technique in general: In qHTS, concentration-response curves come from the screen itself.

The target is the same in test [2]. The experiment in a line: Confirmatory qHTS for agonist of cAMP-regulated guanine nucleotide exchange factor 3 (EPAC1) (AID 1645881). Further: nearly all actives have a fitted effect of over 75% in size. Further: potency means the concentration at half of the fitted maximal effect.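 On activation: EPAC1 catalysed release of BODIPY-GDP from Rap1B seen as fluorescence loss; 100% = effect of cAMP agonist control.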
Test [3] concerns the target Rap guanine nucleotide exchange factor 4 (Homo sapiens) (UniProt Q8WZA2). The experiment in a line: Confirmatory qHTS for agonist of cAMP-regulated guanine nucleotide exchange factor 4 (EPAC2) (AID 1645884).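 Further: nucleotide exchange releases bodipy-GDP from Rap1 and this lowers its fluorescence; nearly all actives have a fitted effect of over 65% in size.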 Further: potency means the concentration at half of the fitted maximal effect. On activation: on the % scale 0 is the no-effect control and ±100 the full control effect.
Test [4] shares this target. The experiment in a line: Confirmatory qHTS for antagonist of cAMP-regulated guanine nucleotide exchange factor 4 (EPAC2) (AID 1645885). Further: nearly all actives have a fitted effect of over 25% in size. Further: potency means the concentration at half of the fitted maximal effect. On activity change, negative = inhibition: on the % scale 0 is the no-effect control and ±100 the full control effect.
Test [5] deals with Rap guanine nucleotide exchange factor 3 (Homo sapiens) (UniProt O95398). Kind of test: Counterscreen qHTS for antagonist of cAMP-regulated guanine nucleotide exchange factor 3 (EPAC1) (AID 1645888). Further: % of control where 0% means no effect. The method, boiled down: (§1)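 Rap1B-BODIPY-GDP 250 nM + GDP 50 uM; cpds 7-pt, final 9.74 nM–152 uM (activator mode) or from 7.32 nM upwards (inhibitor mode); RT; FI 480/540 nm at 5 and 30 min, then ± cAMP, reread.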
In general terms: The purpose of a counterscreen is to sort out artefacts and off-target activity.

Test [6] has the same target. Kind of test: Counterscreen qHTS for agonist of cAMP-regulated guanine nucleotide exchange factor 3 (EPAC1) (AID 1645889). Further: nearly all actives have a fitted effect of over 40% in size. Further: potency means the concentration at half of the fitted maximal effect. On activation: % of control where 0% means no effect. In a few lines: as §1

Chain of Rap guanine nucleotide exchange factor 4 (Homo sapiens) (Q8WZA2 whole entry, looked up): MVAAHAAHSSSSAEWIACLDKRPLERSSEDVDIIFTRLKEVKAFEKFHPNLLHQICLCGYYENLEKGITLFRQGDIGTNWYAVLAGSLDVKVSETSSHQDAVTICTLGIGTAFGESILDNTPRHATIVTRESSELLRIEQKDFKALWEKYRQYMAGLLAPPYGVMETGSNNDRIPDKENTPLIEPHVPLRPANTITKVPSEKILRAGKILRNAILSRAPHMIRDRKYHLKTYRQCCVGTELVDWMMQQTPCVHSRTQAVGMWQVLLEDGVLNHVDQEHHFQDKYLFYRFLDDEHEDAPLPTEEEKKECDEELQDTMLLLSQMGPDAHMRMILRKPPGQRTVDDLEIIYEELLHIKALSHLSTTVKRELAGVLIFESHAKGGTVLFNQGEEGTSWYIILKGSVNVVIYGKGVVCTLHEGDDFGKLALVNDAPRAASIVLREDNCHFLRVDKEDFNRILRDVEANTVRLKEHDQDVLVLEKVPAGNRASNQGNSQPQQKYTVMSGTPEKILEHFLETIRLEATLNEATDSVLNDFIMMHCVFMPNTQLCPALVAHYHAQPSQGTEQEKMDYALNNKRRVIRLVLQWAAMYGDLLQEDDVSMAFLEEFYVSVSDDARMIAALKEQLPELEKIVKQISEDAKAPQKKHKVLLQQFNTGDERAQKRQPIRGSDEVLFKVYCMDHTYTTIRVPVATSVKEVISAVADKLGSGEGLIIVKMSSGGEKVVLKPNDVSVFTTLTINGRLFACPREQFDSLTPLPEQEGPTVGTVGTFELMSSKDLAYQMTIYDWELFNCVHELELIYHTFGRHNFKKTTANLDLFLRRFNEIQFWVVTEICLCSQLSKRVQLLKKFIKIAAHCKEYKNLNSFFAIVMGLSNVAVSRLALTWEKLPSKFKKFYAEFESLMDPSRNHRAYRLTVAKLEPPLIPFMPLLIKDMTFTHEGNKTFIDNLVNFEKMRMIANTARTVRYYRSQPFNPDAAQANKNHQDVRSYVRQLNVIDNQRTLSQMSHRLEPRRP

On to `COc1cc(/C=C2\SC(=O)N(c3ccccc3Cl)C2=O)cc([N+](=O)[O-])c1O`, for which the Potency was 47.8 µM (active) in test [1] and 42.6 µM (active) in test [4]. Further, the Potency result in test [2], in test [3], in test [5] and in test [6] was “inactive” throughout.
For `Cc1cc2nc3c(=O)n(CCc4ccccc4)c(=O)[nH]c3nc2cc1N`, in test [1], the Potency is 12.6 µM (active). The Potency result in test [2] and in test [4] was “inactive” throughout. Moreover, the activation in test [3] was 3.45% [at 17.1 µM, percent relative to cAMP agonist control]; in test [6], 15.2% [at 30.8 µM]. In addition, the activity change, negative = inhibition in test [5] was -6.16% [at 30.8 µM].
Regarding `CN(C)S(=O)(=O)N1CCN(S(=O)(=O)N(C)C)CC1`, the Potency entry in test [1], in test [2] and in test [4] was “inactive” each time. In addition, the activation was 5.89% [at 17.1 µM, percent relative to cAMP agonist control] in test [3] and 1.25% [at 30.8 µM] in test [6]. Moreover, the activity change, negative = inhibition in test [5] was -14.8% [at 30.8 µM].
With `COc1ccc(/C=C(\NC(=O)c2cccs2)C(=O)Nc2ccc(C)cc2)cc1OC`, the Potency in test [1] is 47.8 µM (active). The Potency result in test [2], in test [3], in test [4], in test [5] and in test [6] was “inactive” each time.
On to `CCOc1cc(/C=N/NC(=O)c2ccc3c(c2)OCCO3)cc(Br)c1O`, for which the Potency in test [1] is 30.1 µM (active). Moreover, the Potency result in test [2], in test [3], in test [4], in test [5] and in test [6] was “inactive” throughout.
As for `Nc1nc(NCC(=O)O)nc(NCc2ccccc2)c1[N+](=O)[O-]`, the Potency entry in test [1], in test [2], in test [3], in test [4], in test [5] and in test [6] was “inactive” throughout.
As to `CCCCn1c(N)c(N(CC(C)C)C(=O)C2CCN(C(=O)c3ccc(Cl)cc3)CC2)c(=O)[nH]c1=O`, the Potency result in test [1], in test [2], in test [3], in test [4], in test [5] and in test [6] was “inactive” each time.
As to `CC1CN(C(=O)COC(=O)COc2ccc(C#N)cc2)CC(C)O1` (configuration not stated), the Potency entry in test [1], in test [2] and in test [4] was “inactive” each time. For the same compound, the activation in test [3] is -1.51% [at 17.1 µM, percent relative to cAMP agonist control]; in test [6], 1.53% [at 30.8 µM]. Besides, the activity change, negative = inhibition in test [5] was -3.73% [at 30.8 µM].
With `CCCOc1c(OC)cccc1C1CC(=O)Nc2cc(OC)c(OC)c(OC)c21` (configuration not stated), the Potency result in test [1], in test [2], in test [3], in test [4], in test [5] and in test [6] was “inactive” throughout.
Regarding `Cc1cccc(NC(=S)NC(=O)/C=C/c2ccco2)c1`, the Potency in test [1] was 75.7 µM (active). Also, the Potency result in test [2], in test [3], in test [4], in test [5] and in test [6] was “inactive” throughout.
Consider `O=c1c2ccccc2[nH]c(=S)n1-c1cccc(S(=O)(=O)N2CCCC2)c1`, for which the Potency entry in test [1], in test [2], in test [3], in test [4], in test [5] and in test [6] was “inactive” throughout.
As for `S=C(NCCCN1CCOCC1)Nc1cccc(-c2nnc3n2CCCCC3)c1`, the Potency entry in test [1], in test [2], in test [3], in test [4], in test [5] and in test [6] was “inactive” each time.
Take `Cc1ccc(Cl)cc1NC(=O)c1ccccc1OCC(=O)Nc1ccc(Cl)cc1`: the Potency result in test [1], in test [2] and in test [4] was “inactive” in each case. Besides, the activation in test [3] is 0.829% [at 17.1 µM, percent relative to cAMP agonist control]; in test [6], 12.9% [at 30.8 µM]. Besides, the activity change, negative = inhibition in test [5] is -9.99% [at 30.8 µM].
Consider `COc1ccccc1Cn1c(=O)oc2ccc(C)cc21`, for which the Potency result in test [1], in test [2], in test [3], in test [4], in test [5] and in test [6] was “inactive” each time.
`O=C1NN(c2ccccc2)C(=O)/C1=C/c1ccc(Sc2cccc3ccccc23)o1`: the Potency in test [1] was 17.8 µM (active). Further, the Potency result in test [2] and in test [4] was “inactive” each time. The activation was 3.36% [at 17.1 µM, percent relative to cAMP agonist control] in test [3] and 23.8% [at 30.8 µM] in test [6]. In test [5], the activity change, negative = inhibition was -8.41% [at 30.8 µM].
For the compound `COc1ccccc1/C=C1\SC(=S)N(NS(=O)(=O)c2ccc(C)cc2)C1=O`, the Potency in test [1] was 12.6 µM (active). Moreover, the Potency entry in test [2] and in test [4] was “inactive” each time. For the same compound, the activation was 1.14% [at 17.1 µM, percent relative to cAMP agonist control] in test [3] and -16.6% [at 30.8 µM] in test [6]. Besides, in test [5], the activity change, negative = inhibition is 2.6% [at 30.8 µM].
Turning to `CC1CCCN(CC(=O)Nc2cc(Cl)ccc2Oc2ccccc2)C1` (configuration not stated), the Potency result in test [1], in test [2], in test [3], in test [4], in test [5] and in test [6] was “inactive” throughout.
For the compound `O=C(O)CN1C(=O)/C(=C\c2cccc(OCc3ccc(Cl)cc3)c2)SC1=S`, the Potency in test [1] was 75.7 µM (active). The Potency result in test [2], in test [3], in test [4], in test [5] and in test [6] was “inactive” throughout.
As to `CN1CCC/C1=C/C=C1\SC(=S)NC1=O`, the Potency entry in test [1], in test [4] and in test [5] was “inactive” each time. The Potency was 89.1 µM (active) in test [2], 100 µM (active) in test [3] and 39.8 µM (active) in test [6].
`COC1=CC(=O)c2c(ccc3ncnc(N)c23)C1=O`: the Potency was 19 µM (active) in test [1] and 26.9 µM (active) in test [4]. The Potency result in test [2], in test [3], in test [5] and in test [6] was “inactive” each time.
Turning to `COc1ccc(C=NNc2ccc([N+](=O)[O-])cc2S(=O)(=O)Nc2ccccc2C(=O)O)cc1OC`, the Potency in test [1] is 25.1 µM (active). Further, the Potency entry in test [2] and in test [4] was “inactive” in each case. Moreover, the activation in test [3] is -2.2% [at 17.1 µM, percent relative to cAMP agonist control]; in test [6], 21.9% [at 30.8 µM]. In test [5], the activity change, negative = inhibition was -11.2% [at 30.8 µM].
Consider `Cc1ccc2nc(-c3ccccc3)c(Cc3ccccc3C(F)(F)F)n2c1`, for which the Potency entry in test [1], in test [2], in test [3], in test [4], in test [5] and in test [6] was “inactive” each time.
